Rows were chosen to be rich in hits. Some 2.4% of all compounds tested hit in one or more screens of this group.
VLA-4 antagonist: inhibition of LDV-FITC ligand binding to human VLA-4 integrin; Jurkat cells, LDV-FITC binding with Mn2+, flow cytometry; 100% = Mn2+-driven binding gain fully reversed; P13612; hit rate 0.2% among 24,000; inhibition, % at 10 µM (by protocol);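 active = inhibition above 50%; inconclusive = compound itself fluorescent, judged against control cell fluorescence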
FPRL1 binder: binds the human formylpeptide receptor-like-1 FPRL1; P25090; FPRL1-expressing cells, fluorescent ligand binding inhibition, flow cytometry; inhibition, % (test concentration not listed); hit rate 0.3% among 24,000; AID 441
Target sequence (P25090 whole entry, looked up): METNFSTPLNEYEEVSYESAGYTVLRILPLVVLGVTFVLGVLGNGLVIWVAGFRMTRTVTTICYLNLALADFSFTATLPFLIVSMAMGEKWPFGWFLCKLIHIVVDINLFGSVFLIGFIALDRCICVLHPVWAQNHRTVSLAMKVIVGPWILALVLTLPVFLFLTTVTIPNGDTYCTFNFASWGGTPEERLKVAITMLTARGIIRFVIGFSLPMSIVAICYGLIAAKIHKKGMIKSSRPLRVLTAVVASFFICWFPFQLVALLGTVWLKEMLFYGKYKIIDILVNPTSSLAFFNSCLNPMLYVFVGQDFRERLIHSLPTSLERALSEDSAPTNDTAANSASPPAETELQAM
FPR ligand: human FPR ligand, with FPRL1 counter-screen. P21462. FPR-expressing cells, fluorescent ligand binding, flow cytometry. inhibition, % (concentration not given with the values). hit rate 0.74% among 24,000
Target sequence (P21462 whole entry, looked up): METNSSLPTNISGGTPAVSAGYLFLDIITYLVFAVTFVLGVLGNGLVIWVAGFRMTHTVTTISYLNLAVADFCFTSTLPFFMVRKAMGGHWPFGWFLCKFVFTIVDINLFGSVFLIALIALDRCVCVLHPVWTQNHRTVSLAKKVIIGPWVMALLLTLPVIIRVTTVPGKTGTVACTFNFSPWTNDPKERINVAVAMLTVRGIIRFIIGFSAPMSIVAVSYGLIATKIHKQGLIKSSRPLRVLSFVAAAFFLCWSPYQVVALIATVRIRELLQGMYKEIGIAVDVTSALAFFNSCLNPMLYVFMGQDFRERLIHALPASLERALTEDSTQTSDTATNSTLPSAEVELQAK
Jurkat autofluor: autofluorescence counter-screen for VLA-4 integrin assays; Jurkat cells, compound autofluorescence, flow cytometry; stronger effect = higher value; 1 = vehicle-only cell background; fluorescence ratio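 (tested at 10 µM compound in the well)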; hit rate 0.61% among 24,000;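 active = fluorescence ratio above 2.44, which is 1 plus 3 SD of all ratios; inconclusive = signal too bright to measure linearly, ratio around 10 or more; inactive = fluorescence ratio below 2.44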;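 also: green fluorescence of cells measured with 488 nm excitation and 530 nm emission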
VLA-4 allo ag: allosterically activates the human VLA-4 integrin; P13612; Jurkat cells, LDV-FITC binding, flow cytometry; activation, % at 10 µM (by protocol); 24,000 tested, under 10 active; AID 528;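 active = fluorescent ligand binding to cells raised by more than 40% of the manganese-induced maximum; inconclusive = compound's own fluorescence above 85% of the ligand control signal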
Prostate diff: LNCaP prostate cell differentiation activation; flow cytometry side scatter, 4 d; side scatter shift, % at 10 µM; hit rate 0.56% among 24,000;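 active = side scatter shift above 30%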;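 also: androgen-responsive LNCaP prostate cancer cells in charcoal-stripped serum medium; higher shift means more granular cells and more differentiation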
Of the large screens only hits and unclear results are named; the others gave an inactive call. Rule as the data show it, unless noted: active = inhibition above about 30%; inconclusive = no clear call, values can overlap the other calls; inactive = below that.

CCc1nnc(NC(=O)c2ccc(S(=O)(=O)N(CCOC)CCOC)cc2)o1	VLA-4 antagonist inconclusive, Jurkat autofluor 3.61, VLA-4 allo ag inconclusive
Cc1cccn2c(=O)c3cc(C(=O)N4CCc5ccccc54)n(C)c3nc12	VLA-4 antagonist inconclusive, VLA-4 allo ag inconclusive
Cc1cccc(-n2nnc(C(=O)NCc3ccccc3)c2N)c1	none
O=C(COC(=O)C1CC1)c1c[nH]c2ccccc12	none
COc1cccc(OC)c1/C(O)=C(\C#N)c1nc2ccccc2[nH]1	FPR ligand 32.5
O=C(C1=C(O)C(=O)N(Cc2ccccc2)C1c1ccncc1)c1ccco1 (stereo not drawn)	FPR ligand 31.7
CCn1c2ccccc2c2cc(N)ccc21	VLA-4 antagonist inconclusive, Jurkat autofluor 3.4, VLA-4 allo ag inconclusive
CN1CCc2c(sc3c2C(=O)NC(c2cccc(OC(=O)c4cccs4)c2)N3)C1 (stereo not drawn)	VLA-4 antagonist inconclusive, Jurkat autofluor 3.22, VLA-4 allo ag inconclusive
CN(C)c1ccc(-c2nn3c(-c4ccc(Cl)cc4Cl)nnc3s2)cc1	Prostate diff 39.0
Cn1c(C(=O)NCCCN2CCOCC2)cc2c(=O)n(C)c3ccccc3c21	none
CCOC(=O)Cn1c(=O)oc2cc(S(=O)(=O)NCc3cccs3)ccc21	VLA-4 antagonist inconclusive, VLA-4 allo ag inconclusive
COc1ccc(OC)c(C2C(C(=O)c3cccs3)=C(O)C(=O)N2c2cc(C)on2)c1 (stereo not drawn)	FPR ligand 56.2 (no result: VLA-4 antagonist, Jurkat autofluor, VLA-4 allo ag, Prostate diff)
CCOC(=O)Cn1c(=O)oc2cc(S(=O)(=O)N3CCC(N4CCCCC4)CC3)ccc21	none
CC(=O)Nc1ccccc1O	none
COc1ccc(OC)c(C2C(C(=O)Nc3cccnc3)=C(C)NC3=C2C(=O)CCC3)c1 (stereo not drawn)	none
CCCc1c(OCCCCc2nn[nH]n2)ccc(C(C)=O)c1O	none
Cn1c(C(=O)NCCCN2CCN(c3ccccc3F)CC2)cc2c(=O)n(C)c3ccccc3c21	VLA-4 antagonist inconclusive, VLA-4 allo ag inconclusive, Prostate diff 70
Nc1ccc(Nc2ccccc2N)cc1	VLA-4 antagonist inconclusive, FPRL1 binder 46.8, Jurkat autofluor 5.23, VLA-4 allo ag inconclusive
Cc1[nH]n2c(=O)c3c(nc2c1-c1cccc2ccccc12)CCC3	FPR ligand 47.6 (no result: VLA-4 antagonist, Jurkat autofluor, VLA-4 allo ag, Prostate diff)
Nc1nc(-c2ccc(Br)s2)c(Br)s1	none
CCN(CC)CCCNC(=O)c1cc2c(-c3ccc(Cl)cc3)nn(C)c2s1	VLA-4 antagonist inconclusive, VLA-4 allo ag inconclusive, Prostate diff 52.0
Cc1[nH]n2c(=O)c3c(nc2c1-c1ccccc1)CCC3	FPR ligand 40 (no result: VLA-4 antagonist, Jurkat autofluor, VLA-4 allo ag, Prostate diff)
CCOC(=O)Cn1c(=O)oc2cc(S(=O)(=O)NC3CCCc4ccccc43)ccc21 (stereo not drawn)	VLA-4 antagonist inconclusive, VLA-4 allo ag inconclusive
COc1cccc(C2C(C(=O)c3ccc(C)o3)=C(O)C(=O)N2CCCN(C)C)c1 (stereo not drawn)	none
COC(=O)Cn1c2c(c3cc(C)ccc31)CCCC2	none
COc1ccccc1NC(=O)NCCN1C(=O)C2C3C=CC(C3)C2C1=O (stereo not drawn)	none
COC(=O)NCCOC(=O)N(O)c1ccc(Br)cc1	VLA-4 antagonist inconclusive, VLA-4 allo ag inconclusive
CN(C)S(=O)(=O)c1ccc(/C(O)=C2/C(=O)C(=O)N(CCN3CCCCC3)C2c2cccnc2)cc1 (stereo not drawn)	none
O=C(CSc1ccc2nnc(-c3ccccc3)n2n1)N1CCCCC1	none
CC(CCc1ccco1)NC(=O)Cn1ncc2c1-c1ccccc1OC2 (stereo not drawn)	none
COc1cccc2sc(Nc3nnc(-c4ccc(F)cc4)o3)nc12	VLA-4 antagonist 90 (no result: FPRL1 binder, FPR ligand, Prostate diff)
CCNC(=O)CC1C(=O)N(c2ccccc2)C(=O)N1Cc1ccc(OC)cc1 (stereo not drawn)	none
COc1ccc2c(C(=O)CN(C)C3CCCCC3)c[nH]c2c1	VLA-4 antagonist inconclusive, Jurkat autofluor 6.7, VLA-4 allo ag inconclusive
O=C(NCc1ccc2c(c1)OCO2)c1nnc(Cc2ccc(Cl)cc2)o1	VLA-4 antagonist inconclusive, VLA-4 allo ag inconclusive
CCOc1ccc(C2C(C(=O)c3ccco3)=C(O)C(=O)N2Cc2cccnc2)cc1 (stereo not drawn)	FPR ligand 49.6 (no result: VLA-4 antagonist, Jurkat autofluor, VLA-4 allo ag, Prostate diff)
CCOC(=O)C(C(=O)OCC)C(CC(=O)C1CC1)c1ccccc1 (stereo not drawn)	none
O=c1ccc2cc3c([nH]c4ccc(Br)cc43)oc-2c1O	VLA-4 antagonist inconclusive, Jurkat autofluor 6.6, VLA-4 allo ag inconclusive
CC(C)Oc1ccc(C(CC(=O)O)NC(=O)C2CCCCC2)cc1 (stereo not drawn)	VLA-4 antagonist 96.5
COc1cccc(C2C(C(=O)c3cc4ccccc4o3)=C(O)C(=O)N2c2cc(C)on2)c1OC (stereo not drawn)	FPR ligand 53.9 (no result: VLA-4 antagonist, Jurkat autofluor, VLA-4 allo ag, Prostate diff)
CC(=O)C1=C(O)C(=O)N(Cc2ccco2)C1c1ccc(F)cc1 (stereo not drawn)	none
CCN1CCCC1CNC(=O)c1nn(-c2ccc(C)cc2)c(=O)c2c1c1ccccc1n2C (stereo not drawn)	Prostate diff 32
COc1ccc(-c2nnc(NC(=O)c3ccc(S(=O)(=O)N4COCC4(C)C)cc3)o2)cc1	VLA-4 antagonist inconclusive, Jurkat autofluor 6.27, VLA-4 allo ag inconclusive
CCOC(=O)Cn1c(=O)oc2cc(S(=O)(=O)NCc3ccccn3)ccc21	VLA-4 antagonist inconclusive, Jurkat autofluor 3.6, VLA-4 allo ag inconclusive
CN1CCN(CCCNC(=O)Nc2cccc3ccccc23)CC1	FPRL1 binder 31.9
COc1ccc(-c2nc(-c3ccc(NC(=O)c4ccc(Br)o4)cc3)no2)cc1OC	FPRL1 binder 49.8, FPR ligand 42.8
CCOc1ccc(C2C(C(=O)c3cccs3)=C(O)C(=O)N2CCCn2ccnc2)cc1 (stereo not drawn)	FPR ligand 30.3 (no result: VLA-4 antagonist, Jurkat autofluor, VLA-4 allo ag, Prostate diff)
Cc1ccc2c(c1)c1c(n2CC(O)CNC(CO)(CO)CO)CCCC1 (stereo not drawn)	Prostate diff 30.0
CCc1ccc(NC(=O)NCCN2CCc3ccccc3C2)cc1	Prostate diff 34.0
COc1ccc(OC)c(N2Cc3cc(C)c(C)cc3C2)c1	none
O=C(NCCN1CCOCC1)NC1(C(F)(F)F)Oc2ccc(Cl)cc2O1 (stereo not drawn)	FPR ligand 66
Cc1ccc(OCC(O)Cn2c(=N)n(CCN3CCCCC3)c3ccccc32)cc1 (stereo not drawn)	Prostate diff 58.0
Cc1ccc(C2=Nc3ccccc3NC(C)(c3ccc(C)o3)C2)o1 (stereo not drawn)	Prostate diff 35.0
COc1ccc(C2C(C(=O)c3ccco3)=C(O)C(=O)N2Cc2cccnc2)cc1OC (stereo not drawn)	FPR ligand 38.1 (no result: VLA-4 antagonist, Jurkat autofluor, VLA-4 allo ag, Prostate diff)
COc1ccc(C2C(C(=O)c3ccco3)=C(O)C(=O)N2CCc2ccccc2)cc1OC (stereo not drawn)	FPR ligand 80.3 (no result: VLA-4 antagonist, Jurkat autofluor, VLA-4 allo ag, Prostate diff)
CCCOc1ccc(C(CC(=O)O)NC(=O)c2ccc3c(c2)OCO3)cc1 (stereo not drawn)	VLA-4 antagonist 88.0
CCCCCC(=O)N1CC2(CC)CN(C(=O)CCCCC)CC(CC)(C1)C2=O	none
CCSc1nnc(NC(=O)CSc2nnc(Cc3cccn3C)n2CCc2ccccc2)s1	FPR ligand 33.5

Source: PubChem BioAssay
